Measured values as given in PubChem BioAssay.
Active and inactive are the calls of the source.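 How the source made its calls, unless noted: active means inhibition above 20% together with a positive visual image hit; inconclusive means visual image hit but inhibition not above 20%; inactive means no visual image hit.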

Key:
[1] = inhibitors of TNFa-induced NFkB p65 translocation, primary screen, imaging, HUVEC, MLSMR starter and 10KST1 sets (AID 438); conditions: HUVEC TNFa-induced p65 nuclear translocation; cell count: measured here: nuclei count (cytotoxicity indicator), at 2.08 µM; inhibition: at 2 µM, stronger effect = higher value, 0% TNFa-plus-vehicle, 100% no-TNFa wells;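 further: compound added about 3h40 before a 20 min TNFalpha stimulation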;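 on inhibition: signal is the nuclear over cytoplasmic p65 intensity ratio per well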
[2] = inhibitors of mutant huntingtin aggregation, primary screen, imaging, exon1htt(103Q)mCFP cells, high-content imaging (AID 483;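 active means visual image review flags a hit and inhibition of aggregation exceeds 20%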;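 further: compound exposure lasted 3 days before fixation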;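 on nuclei count: percent of the per-plate median nuclei count of sample wells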); conditions: exon1htt(103Q)mCFP cell line, aggregate imaging, at 2 µM; inhibition of aggregation: stronger effect = higher value; nuclei count: measured here: cell count, toxicity
[3] = inhibitors of E-selectin induction by TNFa, primary screen, imaging, HUVEC, immunofluorescence, MLSMR starter and 10KST1 sets (AID 487;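 active means visually confirmed hit in the image check and inhibition above 20%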;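 on inhibition: signal is fraction of cell area covered by stained E-selectin grains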;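 on nuclei count: 100% = median nuclei count of all wells on the same plate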); conditions: HUVEC TNFalpha-induced E-selectin immunofluorescence imaging, at 2 µM; inhibition: stronger effect = higher value; nuclei count: measured here: cell number, toxicity
[4] = target: Voltage-gated potassium channel subunit beta-2 (Rattus norvegicus) (UniProt P62483); assay: KvBeta enzyme negative modulators, primary screen, biochemical, NADPH fluorescence (AID 622;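 active means fluorescence slope higher than the sample average by over 3 SD, cut at about -0.22 in these data, passing the limit was not always enough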;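 further: slope of raw intensity against log time taken from 70 to 1610 s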); conditions: recombinant KvBeta, 4-cyanobenzaldehyde reduction, at 10 µM, stronger effect = higher value
Voltage-gated potassium channel subunit beta-2 (Rattus norvegicus), sequence (P62483 whole entry, looked up): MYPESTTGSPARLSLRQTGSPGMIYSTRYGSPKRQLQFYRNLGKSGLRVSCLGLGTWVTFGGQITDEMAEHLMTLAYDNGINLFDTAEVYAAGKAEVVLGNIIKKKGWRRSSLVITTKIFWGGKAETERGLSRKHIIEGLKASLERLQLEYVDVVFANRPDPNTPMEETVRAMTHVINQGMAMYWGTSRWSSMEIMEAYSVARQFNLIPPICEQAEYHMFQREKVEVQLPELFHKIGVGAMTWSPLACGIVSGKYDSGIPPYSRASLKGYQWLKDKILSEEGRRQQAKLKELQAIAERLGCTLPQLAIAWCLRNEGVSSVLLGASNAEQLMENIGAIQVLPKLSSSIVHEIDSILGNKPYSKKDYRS

[5] = target: Voltage-gated potassium channel subunit beta-2 (Rattus norvegicus) (UniProt P62483); assay: KvBeta positive modulators, primary screen, biochemical, NADPH fluorescence (AID 623;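 active means NADPH fluorescence slope more negative than the mean of all samples by about 3 SD, 99.7% confidence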;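 further: fluorescence intensity change per second fitted from 20 to 320 s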); conditions: Recombinant KvBeta, NADPH fluorescence decrease slope, 10 min; at 10 µM; stronger effect = lower value
[6] = target: Alpha-2C adrenergic receptor (Homo sapiens) (UniProt P18825); assay: modulators of alpha2C/GIRK thallium flux, primary screen, cell-based, HEK293 alpha2C/GIRK1/2 (AID 624;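 active means fluorescence slope after compound addition differing from the mean of all screened samples at 99.7% confidence, in either direction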;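 further: slope of fluorescence ratio to pre-addition baseline per second over 15 to 24 s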); conditions: thallium flux BTC fluorescence, at 10 µM, actives lie on both sides
Alpha-2C adrenergic receptor (Homo sapiens), sequence (P18825 whole entry, looked up): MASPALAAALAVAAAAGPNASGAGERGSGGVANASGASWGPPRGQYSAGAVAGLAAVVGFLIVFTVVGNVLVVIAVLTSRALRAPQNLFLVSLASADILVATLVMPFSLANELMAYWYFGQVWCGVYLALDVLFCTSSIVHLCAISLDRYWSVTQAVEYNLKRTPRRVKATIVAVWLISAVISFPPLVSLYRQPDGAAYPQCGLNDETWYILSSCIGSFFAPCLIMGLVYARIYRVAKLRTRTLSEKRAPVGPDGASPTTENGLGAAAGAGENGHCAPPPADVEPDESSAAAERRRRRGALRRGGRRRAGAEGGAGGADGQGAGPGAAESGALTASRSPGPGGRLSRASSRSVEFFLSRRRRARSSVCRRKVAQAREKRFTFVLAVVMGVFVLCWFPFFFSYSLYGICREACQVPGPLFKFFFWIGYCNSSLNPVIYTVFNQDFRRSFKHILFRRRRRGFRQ

[7] = inhibitors of Sendai virus-induced IRF3 signaling, primary screen, TLR/RLR signaling modifier project, cell-based, Sendai virus stimulus, luciferase, 10K MLSCN set (AID 602276;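 active means inhibition at or above 50% at 10 µM; inactive means inhibition below 50%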;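 further: firefly luciferase from ISG56 promoter only with Renilla not read in this screen; 0% = Sendai virus plus DMSO and 100% = medium plus DMSO without virus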); conditions: HEK293 RL24 IRF3 luciferase reporter, at 10 µM, stronger effect = higher value
[8] = inhibitors of poly I:C-induced TLR3 signaling, primary screen, cell-based, poly I:C stimulus, luciferase, 10K MLSCN set (AID 602277;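 active means inhibition of the reporter signal at or above 50%; inactive means inhibition below 50%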); conditions: HEK293-TLR3 RL24 IRF3 luciferase reporter, at 10 µM, stronger effect = higher value

| Compound | cell count [1] | inhibition [1] | inhibition of aggregation [2] | nuclei count [2] [%] | inhibition [3] | nuclei count [3] [%] | fluorescence slope [4] | NADPH fluorescence slope [5] | slope [6] | inhibition [7] | inhibition [8] |
| --- | --- | --- | --- | --- | --- | --- | --- | --- | --- | --- | --- |
| O=C(CSc1nnc(-c2cccs2)o1)NCC1CN(Cc2ccccc2)CCO1 (centres undefined) | 669 | 7.8% (inactive) | 4.9% (inactive) | 92.2 | -87.4% (inactive) | 140 | -0.607 (inactive) | -6.7e-06 (inactive) | 0.00563 (inactive) | -0.491% (inactive) | -12.1% (inactive) |
| CC(=O)Nc1ccc(NC(=O)c2cc(C)nn2-c2ccccc2)cc1 | 687 | -6.1% (inactive) | -15.3% (inactive) | 112 | -36.4% (inactive) | 129 | -0.539 (inactive) | -1.7e-06 (inactive) | 0.00394 (inactive) | -3.81% (inactive) | 0.294% (inactive) |
| CCn1c(SCC(=O)Nc2cc(C)on2)nc2sc3c(c2c1=O)CCCC3 | 470 | -16.6% (inactive) | 4% (inactive) | 118 | -26.9% (inactive) | 110 | -0.4 (inactive) | 1.4e-06 (inactive) | 0.00722 (inactive) | -5.69% (inactive) | 98.9% (active) |
| CSc1nc(N2CCOCC2)c2ccccc2n1 | 730 | -29.3% (inactive) | 13.4% (inactive) | 80.7 | -56.6% (inactive) | 114 | -0.601 (inactive) | -3.9e-05 (inactive) | 0.00469 (inactive) | 6.41% (inactive) | -10.5% (inactive) |
| O=c1c2ccccc2nc(SCc2cn3ccsc3n2)n1-c1ccc(F)cc1 | 607 | 6.1% (inactive) | 9% (inactive) | 103 | 59.6% (active) | 71.6 | -0.626 (inactive) | 1.8e-05 (inactive) | 0.00521 (inactive) | 23.9% (inactive) | 22.8% (inactive) |
| O=C(NCCCN1CCCC1=O)C1CCN(S(=O)(=O)N2CCOCC2)CC1 | 195 | 25.3% (active) | 17.1% (inactive) | 94.9 | 27.7% (inactive) | 81.9 | -0.362 (inactive) | -4.9e-05 (inactive) | 0.00575 (inactive) | -12.7% (inactive) | -7.16% (inactive) |
| CC1=C(C)C(=O)NC(Nc2nc(C)c3cc(C)cc(C)c3n2)N1 (centres undefined) | 540 | -14.3% (inactive) | -9.7% (inactive) | 103 | 5.2% (inactive) | 115 | -0.285 (inactive) | -2.3e-05 (inactive) | 0.00676 (inactive) | 7.09% (inactive) | -49.5% (inactive) |
| Cc1ccccc1-c1nc(CS(=O)(=O)CC(=O)NCc2ccccc2)c(C)o1 | 642 | 2.8% (inactive) | -36.7% (inactive) | 75.5 | 16.5% (inactive) | 106 | -0.532 (inactive) | -2.1e-05 (inactive) | 0.00661 (inactive) | 9.9% (inactive) | 24.3% (inactive) |
| Cn1c(=O)c2c(nc(SCC(=O)N3CCCc4ccccc43)n2C)n(C)c1=O | 354 | -5.7% (inactive) | -9.7% (inactive) | 45.1 | -139% (inactive) | 115 | -0.361 (inactive) | -7.1e-05 (inactive) | 0.00482 (inactive) | -0.111% (inactive) | -6.19% (inactive) |
| O=C(CCn1c(=O)c2ccccc2n(CC(=O)NCCC2=CCCCC2)c1=O)NCc1ccco1 | 596 | -10.9% (inactive) | 25.7% (inactive) | 102 | -9.8% (inactive) | 82 | -0.558 (inactive) | -3e-05 (inactive) | 0.00599 (inactive) | -4.87% (inactive) | 10.3% (inactive) |
| CN(C)S(=O)(=O)N1CCN(c2cccc(Cl)c2)CC1 | 411 | -0.2% (inactive) | 16.9% (inactive) | 87.3 | -14.6% (inactive) | 99.2 | -0.514 (inactive) | 7.3e-06 (inactive) | 0.00363 (inactive) | 10.3% (inactive) | 20.7% (inactive) |
| COc1ccc(CCNC(=O)CN(c2ccccc2OC)S(C)(=O)=O)cc1 | 723 | -3.4% (inactive) | 33.6% (inactive) | 87.7 | -41.9% (inactive) | 98.4 | -0.427 (inactive) | -0.000127 (inactive) | 0.00571 (inactive) | 15.7% (inactive) | 27.5% (inactive) |
| COc1ccccc1N1CCN(C(=O)CSc2nc3ncnc(N)c3[nH]2)CC1 | 467 | -8.8% (inactive) | -0.2% (inactive) | 110 | -144% (inactive) | 162 | -0.52 (inactive) | 7.1e-06 (inactive) | 0.00625 (inactive) | 16% (inactive) | 23.6% (inactive) |
| Cc1[nH]n(C(N)=S)c(=O)c1C(c1ccccc1)C(C#N)C#N (centres undefined) | 694 | 9.6% (inactive) | -2.9% (inactive) | 107 | 32.6% (inactive) | 99.1 | -0.38 (inactive) | 5.1e-06 (inactive) | 0.00522 (inactive) | -11.3% (inactive) | -18% (inactive) |
